Consider eight compounds from PubChem BioAssay (NCI).

Structures are written as SMILES. The panel holds about 83,000 compounds, 20% with a hit somewhere; the sample as a whole holds those more often.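 Treatment: one concentration, 48 hours, 96-well format. Scoring: percent growth, with anything below 10 considered active.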 Values without a mark were called inactive. Activity calls are given as the source filed them.

Some test systems named below: NCI-H23 lung; NCI-H226 lung; NCI-H322M lung; HOP-62 NSCLC; NCI-H460 lung; HOP-92 NSCLC; NCI-H522 lung; A549/ATCC NSCLC; 786-0 renal; DU-145 prostate; K-562 leukemia; MALME-3M melanoma; MDA-MB-231 breast; RXF 393 renal; SF-268 CNS; SF-295 CNS; SF-539 CNS; UACC-257 melanoma; M14 melanoma.
Assay in all cases: NCI-60 one-dose screen, 48 h (100 = growth as untreated, 0 = no growth, -100 = all killed)
What all share (conditions): 10 µM unless noted

Turning to `CNCCNc1nc2ccccc2c2c(=O)c3cc(F)ccc3oc12`, the growth is 64.8% with NCI-H23 lung; 68% in the experiment with NCI-H226 lung; 43.8% in the experiment on NCI-H322M lung; 44.2% in the experiment on HOP-62 NSCLC; 55.8% in the experiment on NCI-H460 lung; 33.3% in the experiment on HOP-92 NSCLC. For the same compound, the growth in the experiment on NCI-H522 lung is 58%; in the experiment with A549/ATCC NSCLC, 50.8%; with 786-0 renal, 53.1%; with DU-145 prostate it was 48.6%; with K-562 leukemia, 56%; in the experiment on MALME-3M melanoma, 86.3%. Besides, the growth with MDA-MB-231 breast was 39.2%; in the experiment on RXF 393 renal it was 59.2%; in the experiment on SF-268 CNS, 58.2%; in the experiment on SF-295 CNS, 75.4%; in the experiment on SF-539 CNS, 58.9%; with UACC-257 melanoma it was 99.4%. Further, in the experiment with M14 melanoma, the growth was 86.8%.

As to `CCCCN1CCN(c2ccc3nc(-c4ccc5nc(-c6ccc(OCC)c(OCC)c6)[nH]c5c4)[nH]c3c2)CC1`, the growth in the experiment with NCI-H23 lung was -55.9% (active); in the experiment on NCI-H226 lung it was 16.2%; with NCI-H322M lung, 14.1%; with HOP-62 NSCLC, -69.7% (active); in the experiment on NCI-H460 lung, -84.3% (active); in the experiment with HOP-92 NSCLC it was 81.3%. The growth with NCI-H522 lung is -32.2% (active); with A549/ATCC NSCLC it was 37.7%; in the experiment on 786-0 renal, -87.4% (active); in the experiment on DU-145 prostate, -86.2% (active); in the experiment on K-562 leukemia, -37.1% (active); in the experiment on MALME-3M melanoma, 9.35% (active). Moreover, the growth was -81.2% (active) with MDA-MB-231 breast; -96.3% (active) in the experiment on RXF 393 renal; 51.6% in the experiment with SF-268 CNS; -67.8% (active) in the experiment with SF-295 CNS; -93.7% (active) in the experiment on SF-539 CNS; 29% in the experiment on UACC-257 melanoma. Moreover, the growth in the experiment with M14 melanoma was -28% (active).

As for `COc1cc2c(cc1OC)-c1ccc3cc4c(cc3c1N(CCN(C)C)C2)OCO4`, the growth with NCI-H23 lung is -8.26% (active); with NCI-H226 lung, -84.7% (active); in the experiment with NCI-H322M lung it was -3.14% (active); in the experiment on HOP-62 NSCLC, -21.6% (active); in the experiment with NCI-H460 lung, -34.2% (active); with HOP-92 NSCLC it was -5.08% (active). For the same compound, the growth in the experiment on NCI-H522 lung is -44.9% (active); with A549/ATCC NSCLC it was -57.3% (active); with 786-0 renal, -87.7% (active); with DU-145 prostate, 6.23% (active); with K-562 leukemia it was 2.7% (active); in the experiment with MALME-3M melanoma it was 24.3%. For the same compound, the growth in the experiment on MDA-MB-231 breast is -2.8% (active); in the experiment on RXF 393 renal, -32.7% (active); in the experiment on SF-268 CNS it was 23.6%; in the experiment with SF-295 CNS it was -6.18% (active); in the experiment on SF-539 CNS, -7.83% (active); with UACC-257 melanoma, 10.4%. Besides, the growth with M14 melanoma was -7.62% (active).

Consider `CSc1ncc(C)c(Nc2ccc(Cl)cc2)n1`, for which the growth with NCI-H23 lung was 99.6%; in the experiment on NCI-H226 lung, 104%; in the experiment with NCI-H322M lung it was 106%; in the experiment with HOP-62 NSCLC it was 111%; in the experiment with NCI-H460 lung it was 103%; in the experiment on HOP-92 NSCLC it was 73.6%. Besides, the growth is 80.1% with NCI-H522 lung; 96.4% in the experiment on A549/ATCC NSCLC; 91.9% in the experiment on 786-0 renal; 102% in the experiment on DU-145 prostate; 94% in the experiment with K-562 leukemia; 122% with MALME-3M melanoma. Further, the growth with MDA-MB-231 breast was 110%; with RXF 393 renal it was 114%; in the experiment on SF-268 CNS, 99.9%; in the experiment on SF-295 CNS, 96%; with SF-539 CNS, 118%; with UACC-257 melanoma, 127%. The growth in the experiment on M14 melanoma was 112%.

On to `O=C(/C=C/C12c3ccccc3C(c3ccccc31)C1C(=O)N(c3ccccc3)C(=O)C12)c1ccc(Cl)cc1` (configuration not stated), for which the growth in the experiment with NCI-H23 lung is 17.2%; in the experiment on NCI-H226 lung, -10% (active); in the experiment with NCI-H322M lung, 35.3%; in the experiment with HOP-62 NSCLC, 23.5%; in the experiment on NCI-H460 lung, -17.5% (active); with HOP-92 NSCLC, 39.1%. The growth was 10.1% in the experiment with NCI-H522 lung; 25.1% in the experiment with A549/ATCC NSCLC; 8.93% (active) in the experiment with 786-0 renal; 21.8% in the experiment on DU-145 prostate; 18.2% with K-562 leukemia; -32.7% (active) in the experiment on MALME-3M melanoma. In addition, the growth is -11.8% (active) with MDA-MB-231 breast; -71.2% (active) with RXF 393 renal; 43% in the experiment on SF-268 CNS; 6.27% (active) in the experiment with SF-295 CNS; 0.701% (active) in the experiment with SF-539 CNS; 20.2% with UACC-257 melanoma. The growth in the experiment on M14 melanoma was 30%.

Take `CC(c1ccc(-n2cccn2)cc1)c1cnc(N2CCc3ccc(C(N)=O)cc3C2)s1` (configuration not stated): the growth in the experiment with NCI-H23 lung was 59%; with NCI-H226 lung, 43.6%; with NCI-H322M lung, 86.8%; in the experiment on HOP-62 NSCLC, 82.2%; with NCI-H460 lung, 74.5%; with HOP-92 NSCLC it was 71%. Further, the growth is 41% in the experiment on NCI-H522 lung; 65.8% with A549/ATCC NSCLC; 65.8% in the experiment on 786-0 renal; 88.2% with DU-145 prostate; 30.4% in the experiment on K-562 leukemia; 72.4% with MALME-3M melanoma. The growth is 72.5% with MDA-MB-231 breast; 82.2% with RXF 393 renal; 86% in the experiment with SF-268 CNS; 52.3% in the experiment with SF-295 CNS; 70.7% with SF-539 CNS; 48.7% in the experiment on UACC-257 melanoma. Further, the growth with M14 melanoma was 45.6%.

On to `Clc1ccc2c(NCCCN3CCN(c4nc(-n5ccnc5)nc5ccccc45)CC3)ccnc2c1`, for which the growth with NCI-H23 lung was 104%; in the experiment on NCI-H226 lung, 113%; in the experiment with NCI-H322M lung, 87.1%; in the experiment on HOP-62 NSCLC it was 84.7%; in the experiment with NCI-H460 lung, 89.3%; with HOP-92 NSCLC, 58.7%. In addition, the growth is 75.7% in the experiment on NCI-H522 lung; 96.9% in the experiment on A549/ATCC NSCLC; 78.8% in the experiment on 786-0 renal; 93.3% in the experiment on DU-145 prostate; -48.8% (active) with K-562 leukemia; -83.2% (active) in the experiment with MALME-3M melanoma. For the same compound, the growth with MDA-MB-231 breast is 8.95% (active); in the experiment with RXF 393 renal, 37.1%; in the experiment on SF-268 CNS it was 80%; in the experiment with SF-295 CNS it was 61.2%; with SF-539 CNS, -83.7% (active); in the experiment with UACC-257 melanoma, 87.1%. Also, the growth in the experiment with M14 melanoma was -24% (active).

For `COC(=O)CNC(=O)C(=O)c1c(O)c(O)c(C(C)C)c2cc(C)c(-c3c(C)cc4c(C(C)C)c(O)c(O)c(C(=O)C(=O)NCC(=O)OC)c4c3O)c(O)c12`, the growth in the experiment on NCI-H23 lung is 17.8%; in the experiment with NCI-H226 lung, 54.6%; in the experiment with NCI-H322M lung, 22.1%; with HOP-62 NSCLC, 18.5%; in the experiment on NCI-H460 lung it was 5.29% (active); in the experiment on HOP-92 NSCLC, -7.96% (active). The growth was -0.907% (active) in the experiment on NCI-H522 lung; 11% with A549/ATCC NSCLC; 33.9% in the experiment with 786-0 renal; 24.9% with DU-145 prostate; 14.7% with K-562 leukemia; 46.2% in the experiment on MALME-3M melanoma. The growth with MDA-MB-231 breast is -13.6% (active); in the experiment on RXF 393 renal it was 53.8%; in the experiment with SF-268 CNS, 26.8%; with SF-295 CNS it was 1.96% (active); in the experiment with SF-539 CNS, 18.9%; with UACC-257 melanoma, 52.1%. The growth with M14 melanoma is 36.7%.
